This note sets out measurements from article PMC5540273 (PLoS ONE, 2017).

Test systems include DDR1; DDR2; DMPK; DYRK1A; DYRK1B; DYRK2; EGFR; EIF2AK1; EPHA1; EPHA2; EPHA3; EPHA4; EPHA5; EPHA6.
What all share (conditions): concentration: 1 μM,replicates: in singlicate; n = 1
For another test, the system named is T1, DCAMKL2.
T1 construct: gene DCLK2

Another test has as its system T2, DCAMKL3.
T2 construct: gene DCLK3

Another test has as its system T3, DLK.
T3 construct: gene MAP3K12

A further test deals with T4, DMPK2.
T4 construct: gene CDC42BPG

The next test has as its system T5, DRAK1.
T5 construct: gene STK17A

The next test relates to T6, DRAK2.
T6 construct: gene STK17B
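Further: KINOMEscan kinase panel screen.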

`COc1ccc(C[C@@H](CN)NC(=O)c2cc(Br)c(-c3ccnc4[nH]ccc34)s2)cc1.Cl.Cl` [GSK1389063]: the “%Inh” value stood at 38% with DCAMKL2; 86% with DCAMKL3; 2% in the test with DDR1; 26% with DDR2; 10% in the test on DLK; 99.4% with DMPK2. The “%Inh” value is reported as 28% in the test on DMPK; 44% with DRAK1; 0% in the test with DRAK2; 97.6% with DYRK1A; 91.3% in the test with DYRK1B; 69% in the test on DYRK2. Besides, the “%Inh” value was determined as 37% in the test on EGFR; 7% in the test on EIF2AK1; 52% in the test on EPHA1; 17% in the test with EPHA2; 44% with EPHA3; 25% in the test with EPHA4. The “%Inh” value amounted to 0% in the test with EPHA5 and 33% in the test on EPHA6.
Consider `C[C@@H](Oc1cc(-c2cnn(C3CCNCC3)c2)cnc1N)c1c(Cl)ccc(F)c1Cl`, for which the “%Inh” value in the test on DCAMKL2 amounted to 79%; with DCAMKL3, 22%; with DDR1, 59%; in the test with DDR2, 44%; with DLK, 94.6%; in the test on DMPK2, 0%. Also, the “%Inh” value with DMPK is reported as 22%; in the test with DRAK1, 0%; with DRAK2 it was 0%; in the test with DYRK1A, 12%; in the test on DYRK1B, 0%; in the test with DYRK2 it was 30%. Further, the “%Inh” value is reported as 0% in the test on EGFR; 14% in the test with EIF2AK1; 93.5% with EPHA1; 82% in the test with EPHA2; 37% with EPHA3; 49% in the test on EPHA4. For the same molecule, the results for the “%Inh” value in the test on EPHA5 and in the test with EPHA6 were 51% and 90.2%, respectively.
Take `C[C@H]1Oc2cc(cnc2N)-c2c(nn(C)c2C#N)CN(C)C(=O)c2ccc(F)cc21`: the “%Inh” value with DCAMKL2 was 91.8%; in the test on DCAMKL3 it was 15%; in the test with DDR2, 3%; in the test with DLK, 2%; in the test with DMPK2, 0%; in the test on DMPK, 0%. Besides, the “%Inh” value amounted to 2% with DRAK1; 0% with DRAK2; 0% in the test with DYRK1A; 6% in the test on DYRK1B; 0% in the test on DYRK2; 9% in the test with EGFR. For the same molecule, the “%Inh” value in the test with EIF2AK1 is on record as 0%; in the test on EPHA1 it was 53%; with EPHA2, 48%; in the test on EPHA3, 0%; with EPHA4, 1%; with EPHA5, 24%. Further, the “%Inh” value with EPHA6 was 33%.
For `Cc1ccc(-n2nc(C(C)(C)C)cc2NC(=O)Nc2ccc(OCCN3CCOCC3)c3ccccc23)cc1` [GW839464], the “%Inh” value in the test with DCAMKL2 is reported as 0%; in the test with DCAMKL3 it was 34%; with DLK, 7%; in the test with DMPK2 it was 40%; in the test on DMPK, 4%; in the test on DRAK1 it was 0%. Moreover, the “%Inh” value with DRAK2 was 11%; in the test with DYRK1A, 0%; in the test with DYRK1B it was 100%; in the test with DYRK2, 14%; in the test with EGFR it was 33%; with EIF2AK1, 0%. For the same molecule, the “%Inh” value worked out at 52% in the test on EPHA1, 6% in the test on EPHA4, 0% in the test on EPHA5 and 23% in the test on EPHA6.
For the molecule `Cl.Cl.NC[C@H](Cc1ccc(C(F)(F)F)cc1)NC(=O)c1cc(Br)c(-c2ccnc3[nH]ccc23)s1` [GSK1487252], the “%Inh” value came to 0% in the test with DCAMKL2; 75% in the test on DCAMKL3; 8% in the test with DDR1; 0% in the test with DDR2; 8% in the test with DLK; 64% in the test on DMPK2. Also, the “%Inh” value is listed as 0% in the test on DMPK; 18% with DRAK1; 0% in the test with DRAK2; 35% in the test on DYRK1A; 41% in the test on DYRK1B; 33% in the test with DYRK2. For the same molecule, the “%Inh” value is reported as 30% in the test on EGFR; 0% with EIF2AK1; 26% with EPHA1; 14% with EPHA2; 0% with EPHA3; 19% in the test on EPHA4. In addition, the “%Inh” value turned out to be 0% with EPHA5 and 29% with EPHA6.
For the molecule `CNC(=O)c1ccccc1Sc1ccc2c(/C=C/c3ccccn3)n[nH]c2c1`, the “%Inh” value in the test with DCAMKL2 stood at 14%; in the test with DCAMKL3, 76%; with DDR1, 18%; with DDR2 it was 14%; in the test on DLK, 41%; in the test with DMPK2, 6%. The “%Inh” value in the test with DMPK is 0%; in the test with DRAK1, 76%; with DRAK2 it was 0%; in the test on DYRK1A, 0%; in the test on DYRK1B, 0%; in the test on DYRK2 it was 0%. Also, the “%Inh” value came to 6% in the test with EIF2AK1; 12% in the test on EPHA1; 9% with EPHA2; 0% in the test with EPHA3; 0% in the test on EPHA4; 0% in the test on EPHA5. Besides, the “%Inh” value in the test with EPHA6 came to 0%.
As for `Cc1occc1-c1nc(N)c(OC[C@@H](N)Cc2c[nH]c3ccccc23)cc1-c1cc2c(C)n[nH]c2cn1` [GSK1660450], the “%Inh” value came out at 19% in the test with DCAMKL2; 56% with DCAMKL3; 10% in the test on DDR1; 0% in the test with DDR2; 13% with DLK; 86% in the test with DMPK2. Further, the “%Inh” value in the test with DMPK was 99.1%; in the test on DRAK1 it was 0%; in the test on DRAK2 it was 0%; in the test with DYRK1A, 100%; with DYRK1B it was 91.6%; in the test with DYRK2, 92.1%. Also, the “%Inh” value in the test with EGFR is reported as 97.2%; with EIF2AK1 it was 12%; with EPHA1, 16%; with EPHA2, 13%; with EPHA3, 30%; in the test on EPHA4, 14%. Moreover, the “%Inh” value worked out at 0% with EPHA5 and 32% in the test with EPHA6.
For `CN(C)CCOc1ccc(-c2cc(-c3c[nH]nc3-c3ccccn3)ccn2)cc1` [GW835314], the “%Inh” value in the test with DCAMKL2 stood at 1%; in the test with DCAMKL3, 1%; in the test with DDR1, 0%; in the test with DDR2 it was 0%; in the test with DLK, 8%; in the test on DMPK2 it was 0%. For the same molecule, the “%Inh” value in the test with DMPK is listed as 0%; in the test with DRAK1 it was 18%; in the test with DRAK2, 9%; with DYRK1A it was 1%; in the test with DYRK1B it was 22%; in the test with DYRK2, 17%. For the same molecule, the “%Inh” value in the test with EGFR came to 28%; with EIF2AK1, 93.7%; in the test on EPHA1 it was 18%; with EPHA2 it was 10%; in the test on EPHA3, 18%; with EPHA4 it was 90%. The “%Inh” value with EPHA5 worked out at 5%; in the test with EPHA6 it was 84%.
